ADAM17 inh: inhibitors of human ADAM17 | P78536 | hit rate 0.83% among 370,000 | AID 720648 | inhibition, % at 6.95 µM | recombinant ADAM17, EDANS/DABCYL FRET peptide cleavage;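 active = inhibition above the mean of compounds lying between control limits plus 3 SD, set per campaign, cut at about 8.5% in these data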
ADAM10 inh: inhibits human ADAM10. O14672. recombinant ADAM10, EDANS/DABCYL FRET peptide cleavage, 3 h. inhibition, % at 7 µM. hit rate 0.62% among 370,000. AID 720582;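 active = inhibition above a per-campaign cutoff equal to the mean of compounds falling between control-based bounds plus 3 SD, cut at about 20% in these data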
proKLK7 act: proKLK7 (human) activation, primary screen; P49862; purified proKLK7, EDANS-DABCYL substrate fluorescence; 100% is mature enzyme control, 0% vehicle; activation, % at 7 µM; hit rate 0.9% among 370,000;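 active = activation above the mean of all tested compounds plus 3 SD, computed per campaign excluding outliers beyond control limits, cut at about 13% in these data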
AHR act: activators of human aryl hydrocarbon receptor; P35869; AHR-responsive luciferase reporter cells, luminescence; activation, % at 5 µM; hit rate 2.5% among 320,000; AID 2796; in the data active = activation above about 47%
Target sequence (P35869 whole entry, looked up): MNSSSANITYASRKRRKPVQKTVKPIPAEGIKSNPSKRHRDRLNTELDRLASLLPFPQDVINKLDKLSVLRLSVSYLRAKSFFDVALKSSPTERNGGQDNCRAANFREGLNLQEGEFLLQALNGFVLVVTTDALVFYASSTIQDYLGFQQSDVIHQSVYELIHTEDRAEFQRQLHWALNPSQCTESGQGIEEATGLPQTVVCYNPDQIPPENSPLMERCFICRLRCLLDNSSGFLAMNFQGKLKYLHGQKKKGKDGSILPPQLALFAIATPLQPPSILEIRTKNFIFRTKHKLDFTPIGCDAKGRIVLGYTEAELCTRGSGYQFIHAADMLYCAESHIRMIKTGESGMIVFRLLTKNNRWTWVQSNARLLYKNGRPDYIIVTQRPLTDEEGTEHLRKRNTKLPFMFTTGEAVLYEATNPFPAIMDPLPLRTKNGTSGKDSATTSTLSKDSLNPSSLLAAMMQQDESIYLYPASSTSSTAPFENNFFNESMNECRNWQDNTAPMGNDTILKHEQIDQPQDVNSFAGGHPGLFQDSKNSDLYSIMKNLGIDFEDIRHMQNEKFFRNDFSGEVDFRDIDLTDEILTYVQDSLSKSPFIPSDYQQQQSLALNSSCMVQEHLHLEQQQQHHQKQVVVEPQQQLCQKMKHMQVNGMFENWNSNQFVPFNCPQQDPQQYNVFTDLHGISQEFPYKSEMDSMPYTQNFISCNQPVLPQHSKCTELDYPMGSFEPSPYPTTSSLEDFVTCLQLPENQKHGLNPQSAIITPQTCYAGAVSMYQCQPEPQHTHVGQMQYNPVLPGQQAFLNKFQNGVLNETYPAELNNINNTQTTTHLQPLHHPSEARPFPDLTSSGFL
rCAG RNA binder: molecules binding r(CAG) RNA repeats. hit rate 1.3% among 370,000. r(CAG) RNA repeat, TO-PRO-1 dye displacement fluorescence. inhibition, % at 3 µM. AID 651821;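 active = inhibition above the plate cutoff, the mean of all test compounds on that plate plus 3 SD, cut at about 35% in these data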;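 note: higher means more dye released from RNA so lower well fluorescence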
NR3A LBD binder: modulators (binders) of human NR3A ligand-binding domain; NR3A LBD differential scanning fluorimetry, Tm shift; 0% = protein alone, 100% = glycine-bound protein; Tm shift relative to glycine control, % at 25 µM; hit rate 2.5% among 340,000;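 active = melting temperature shift of at least 10% of the positive control shift, at one fixed dose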
Each line names hits and unclear results; the compound was inactive in the other large screens. An excerpt weighted towards active compounds, which were near 7% of everything screened.

CCOC(=O)c1ccc(N2CCN(c3ccccc3F)CC2)c(NC(=O)Nc2cccc(OC)c2)c1	NR3A LBD binder 11
Cn1c(-c2ccsc2)c(-c2cccs2)c2cc(-c3ccc4cc[nH]c4c3)ccc21	AHR act 66, NR3A LBD binder 11
COc1ccc(C(C)(O)c2nc(-c3cccc(C(C)C)c3)cs2)cc1 (stereo not given)	none (no result: AHR act, NR3A LBD binder)
COc1ccc(C(=O)Nc2ccc(S(=O)(=O)N3CCCC3)cc2)cc1	NR3A LBD binder 14
O=C(NN=Cc1ccco1)C(=O)Nc1cccc(C(F)(F)F)c1	none (no result: AHR act, NR3A LBD binder)
O=C(O)c1sccc1Oc1ccc(NS(=O)(=O)c2ccc(Cl)cc2)cc1	none
COCc1cc(N2CCN(C(=O)OC(C)(C)C)C[C@H]2C)ccc1Br	none (no result: AHR act, NR3A LBD binder)
Cc1ccc(-n2c(SCc3nc4ccccc4[nH]3)nnc2-c2ccccn2)cc1	none (no result: AHR act, NR3A LBD binder)
Cc1cc(NC(=O)c2sc(Nc3ccc(F)cc3)nc2N)no1	AHR act 56
Cc1ccc(C(=O)N(C)[C@H]2C[C@H]3c4[nH]c5c(-c6ccc7c(c6)OCO7)cccc5c4CCN3C[C@H]2[C@H](C)O)cc1	none (no result: AHR act, NR3A LBD binder)
Brc1ccc2ncnc(Nc3cccc4ccccc34)c2c1	AHR act 58.8
Cc1ccsc1C(=O)Nc1ccc(O)c(-c2nc3ccccc3s2)c1	none
Oc1ccc(/C=N/Nc2ccc(Cl)nn2)c(O)c1O	NR3A LBD binder 22.2
O=C(COc1cccc2c1CCNC2=O)Nc1cccc(F)c1	AHR act 49
Nn1c(SCC(=O)Nc2cc(C(F)(F)F)ccc2Cl)nnc1-c1n[nH]c2c1CCC2	none (no result: AHR act, NR3A LBD binder)
CC(C)CN1C(=S)SC(C)(C)C1n1oc(=O)n(-c2ccc(Cl)cc2)c1=O (stereo not given)	NR3A LBD binder 11 (no result: ADAM17 inh, ADAM10 inh, proKLK7 act, rCAG RNA binder)
COc1ccc(C(=S)N2CCCCCC2)cc1	none
COc1cc(/C=C2\SC(=Nc3ccc(Cl)c(C(=O)O)c3)NC2=O)c(Br)c(Br)c1O	NR3A LBD binder 13 (no result: AHR act)
COc1cccc(/C=N/Nc2nnc(C)n2N)c1OCc1ccccc1Cl	AHR act 57
O=C(CSc1nnnn1-c1ccc(F)cc1)Nc1nc2ccccc2s1	none
C/C(=N\Nc1ccccn1)c1ccc2c(c1)OCO2	AHR act 59
COc1ccc(CN(Cc2cc3cc4c(cc3[nH]c2=O)OCO4)C(=O)NC2CCCCC2)cc1	none
NC(=O)c1ncn([C@@H]2O[C@H](CNCc3cccc4c3sc3ccccc34)[C@@H](O)[C@H]2O)n1	none (no result: AHR act)
COC(=O)[C@]12C[C@H](CC(=O)NCc3ccc(C)o3)C(=O)N(Cc3cccc4ccccc34)C1=C[C@H](COCc1ccccc1)O[C@@H]2C	none (no result: AHR act, NR3A LBD binder)
CCn1c2ccccc2c2cc(NC(=O)COC(=O)c3cccc(F)c3F)ccc21	none (no result: AHR act, NR3A LBD binder)
CCCCn1ccnc1C(=O)c1cc(S(=O)(=O)N2CCOCC2)ccc1C	none
Cc1ccc(Cn2c(=O)sc3ccccc3c2=O)cc1	NR3A LBD binder 10.7
COC(=O)[C@@]1(OC(C)=O)CC(OC(C)=O)[C@H](OC(C)=O)[C@H](OC(C)=O)C1Br (stereo not given in full)	none (no result: proKLK7 act, AHR act, rCAG RNA binder, NR3A LBD binder)
S=C(Nc1ccccc1)OC1CCC12CCC(c1ccccc1)CC2 (stereo not given)	none (no result: AHR act, NR3A LBD binder)
COc1cc(OC)cc(C(=O)N[C@H](C(=O)OCC(N)=O)C(C)C)c1	NR3A LBD binder 11
CCC1(C)N=C(c2ccc3c(c2)OCO3)CC(c2ccccc2O)N1 (stereo not given)	AHR act 73
Nc1[nH]n(-c2ccccc2)c(=O)c1N=Nc1ccc2c(c1)OCO2	AHR act 120.9, NR3A LBD binder 10.6
COc1cccc(S(=O)(=O)NCc2ccc(C(=O)Nc3ccc(C)cc3)cc2)c1	NR3A LBD binder 17
CCOC(=O)[C@]12CCCC=C1N(Cc1ccc(OC)cc1)C(=O)[C@@H]2CC(=O)NCCCN1CCCC1=O	none (no result: AHR act, NR3A LBD binder)
O=C(c1ccccc1Cl)N1CCC(Oc2cccnc2)CC1	none (no result: AHR act, NR3A LBD binder)
COc1ccc(C(=O)Nc2ccc(NC(=O)c3ccccc3OC)nc2)cc1	NR3A LBD binder 25
COc1ccc(OCc2nn3c(-c4ccccc4)nnc3s2)cc1	none (no result: AHR act, NR3A LBD binder)
COc1ccc(C(c2ccc(OC)cc2)N2CCN(C(=O)c3noc(C)c3[N+](=O)[O-])CC2)cc1	none (no result: proKLK7 act, AHR act, rCAG RNA binder, NR3A LBD binder)
Cc1csc(NC(=O)c2ccc3ccccc3n2)n1	AHR act 74
CC(=O)Nc1cccc(C(=O)N/N=C/c2c[nH]c3ccccc23)c1	AHR act 75.8, NR3A LBD binder 30.0
O=C(/C=C/[C@H]1O[C@@H](n2ccc(=O)[nH]c2=O)[C@H](O)[C@@H]1O)NCCCc1ccccc1	none (no result: AHR act, NR3A LBD binder)
COC(=O)C[C@H]1CC[C@@H](NC(=O)Nc2c(C)noc2C)[C@@H](CO)O1	none (no result: AHR act, NR3A LBD binder)
COc1c(Br)cc(Br)cc1/C=N/NC(=O)c1ccncc1	AHR act 57.5
COc1cccc(NC(=O)Nc2nc3ncccn3c2-c2ccc(C)cc2)c1	none (no result: AHR act, NR3A LBD binder)
COc1ccc(OC)c(CN(CC(F)(F)F)S(=O)(=O)c2ccccc2Br)c1	none (no result: AHR act, NR3A LBD binder)
N#Cc1cn(CCOc2ccc(F)cc2)c2ccccc12	none
COc1ccc(-c2csc3ncnc(N4CCN(S(=O)(=O)c5cccs5)CC4)c23)cc1	none
O=C(CN1C(=O)NC(Cc2ccccc2)C1=O)Nc1ccc(OC(F)(F)F)cc1 (stereo not given)	NR3A LBD binder 15
CSc1nc2ccccc2cc1/C=C(\C#N)c1ccc(Cl)c(Cl)c1	NR3A LBD binder 16.8
CC(C)CCN(C)C1CCN(C(=O)Nc2ccc3c(c2)OCO3)CC1	none (no result: AHR act, NR3A LBD binder)
C#CCOCCOCCOCCNc1nc(N2CCN(C(=O)CCCCCCCCCCNC(=O)[C@H](CCCCN)n3cc(CCCC(=O)O)nn3)CC2)nc(N2CCN(C(=O)CCCCCCCCCCNC(=O)[C@H](CCCCN)n3cc(CCCC(=O)O)nn3)CC2)n1	none (no result: ADAM17 inh, ADAM10 inh, proKLK7 act, rCAG RNA binder)
Cc1ccc(Nc2ccc([N+](=O)[O-])cn2)cc1Cl	NR3A LBD binder 14 (no result: AHR act)
O=C(NNC(=O)c1cc(-c2cccnc2)nc2ccccc12)Nc1ccc(Cl)cc1	NR3A LBD binder 26
CC(=O)O[C@H]1C=C[C@@H](C#Cc2ccc(C(C)(C)C)cc2)O[C@@H]1COC(=O)Nc1ccccc1	none (no result: AHR act, NR3A LBD binder)
COc1ccc(-c2nc(-c3ccc(NC(=O)c4ccncc4)cc3)no2)cc1OC	NR3A LBD binder 12 (no result: ADAM17 inh, ADAM10 inh, proKLK7 act, rCAG RNA binder)
COc1ccc(/C=N/NC(=O)c2[nH]c3ccc(Br)cc3c2-c2ccccc2)cc1	NR3A LBD binder 18.2
CCCc1ccc(OCc2ccc(C(=O)NCc3cccnc3)o2)c(OC)c1	AHR act 51
COC(=O)CN1CCN(C(=O)c2csc(-c3ccccc3)n2)CC1	none (no result: AHR act, NR3A LBD binder)
COc1ccc(-n2cc(COC(=O)NCCc3c[nH]c4ccccc34)nn2)cc1	none (no result: AHR act, NR3A LBD binder)
CCOC(=O)[C@@]12CN(C(=O)OC(C)(C)C)CC=C1N(Cc1ccc(OC)cc1)C(=O)[C@H]2CC(=O)NCc1cccc(C(F)(F)F)c1	none (no result: AHR act, NR3A LBD binder)
C/C(=N/NS(=O)(=O)c1ccc(C)cc1)c1cccc(NC(=O)c2cccc(Cl)c2)c1	NR3A LBD binder 14.4
CCc1ccc(NC(=O)CSc2nnc(-c3n[nH]c4ccccc34)n2-c2ccccc2)cc1	NR3A LBD binder 23

Source: PubChem BioAssay
